The target in assay [1] is Death-associated protein kinase 1 (Homo sapiens) (UniProt P53355). The settings on record: at 10 µM.
Assay [2] deals with Death-associated protein kinase 2 (Homo sapiens) (UniProt Q9UIK4). The settings on record: at 1 µM.
Assay [3] has the same target. To be noted: at 10 µM.
The target in assay [4] is T1, Serine/threonine-protein kinase DCLK2 (Homo sapiens) (UniProt Q8N568).
T1 sequence (whole entry): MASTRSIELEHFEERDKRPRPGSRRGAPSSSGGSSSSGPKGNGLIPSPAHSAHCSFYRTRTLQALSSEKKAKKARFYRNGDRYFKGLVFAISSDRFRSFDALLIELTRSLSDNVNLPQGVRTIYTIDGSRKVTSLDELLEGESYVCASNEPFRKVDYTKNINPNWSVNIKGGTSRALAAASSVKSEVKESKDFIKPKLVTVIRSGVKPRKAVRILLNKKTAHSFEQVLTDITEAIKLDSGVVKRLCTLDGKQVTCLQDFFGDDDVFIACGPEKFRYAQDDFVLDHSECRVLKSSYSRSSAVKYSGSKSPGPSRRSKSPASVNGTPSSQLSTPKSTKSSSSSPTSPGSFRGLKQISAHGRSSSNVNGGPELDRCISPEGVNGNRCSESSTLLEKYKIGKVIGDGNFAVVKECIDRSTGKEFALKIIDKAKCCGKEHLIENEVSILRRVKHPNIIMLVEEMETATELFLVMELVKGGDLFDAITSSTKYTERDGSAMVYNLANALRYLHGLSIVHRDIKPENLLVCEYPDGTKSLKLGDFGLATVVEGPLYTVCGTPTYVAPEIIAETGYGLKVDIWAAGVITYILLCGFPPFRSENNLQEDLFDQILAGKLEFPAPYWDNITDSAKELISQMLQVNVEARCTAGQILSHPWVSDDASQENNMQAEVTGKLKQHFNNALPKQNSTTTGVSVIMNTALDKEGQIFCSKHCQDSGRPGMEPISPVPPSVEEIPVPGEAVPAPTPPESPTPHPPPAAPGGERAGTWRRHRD
To be noted: at 1 µM.

Assay [5] has as its target T1, Serine/threonine-protein kinase DCLK2 (Homo sapiens). To be noted: at 10 µM.
The target in assay [6] is T2, Discoidin domain-containing receptor 2 (Homo sapiens) (UniProt Q16832).
T2 sequence (whole entry): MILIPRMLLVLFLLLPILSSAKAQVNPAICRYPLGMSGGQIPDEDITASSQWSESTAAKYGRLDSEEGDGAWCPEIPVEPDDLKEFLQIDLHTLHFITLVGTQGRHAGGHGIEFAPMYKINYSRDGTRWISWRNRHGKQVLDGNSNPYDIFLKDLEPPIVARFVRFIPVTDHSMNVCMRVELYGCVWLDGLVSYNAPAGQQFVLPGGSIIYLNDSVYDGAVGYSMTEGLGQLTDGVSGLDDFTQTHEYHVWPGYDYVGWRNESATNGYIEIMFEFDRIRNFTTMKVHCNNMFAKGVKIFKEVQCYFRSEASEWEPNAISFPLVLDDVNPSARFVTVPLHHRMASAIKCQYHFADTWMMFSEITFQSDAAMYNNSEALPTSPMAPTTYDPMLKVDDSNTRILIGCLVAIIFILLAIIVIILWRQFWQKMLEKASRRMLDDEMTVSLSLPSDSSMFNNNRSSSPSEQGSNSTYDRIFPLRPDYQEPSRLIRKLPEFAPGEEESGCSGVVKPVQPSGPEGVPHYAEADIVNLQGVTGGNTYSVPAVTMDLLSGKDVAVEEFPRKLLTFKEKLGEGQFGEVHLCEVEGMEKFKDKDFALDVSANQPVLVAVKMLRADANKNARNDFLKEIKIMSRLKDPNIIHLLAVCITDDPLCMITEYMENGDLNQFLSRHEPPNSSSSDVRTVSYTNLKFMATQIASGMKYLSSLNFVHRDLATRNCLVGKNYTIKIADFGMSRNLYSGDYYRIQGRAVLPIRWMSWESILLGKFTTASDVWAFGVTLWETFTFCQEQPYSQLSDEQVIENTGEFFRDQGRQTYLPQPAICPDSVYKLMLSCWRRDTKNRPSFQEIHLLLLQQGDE
To be noted: at 1 µM.

Assay [7] addresses T2, Discoidin domain-containing receptor 2 (Homo sapiens). The settings on record: at 10 µM.
In assay [8] the target is T3, Myotonin-protein kinase (Homo sapiens) (UniProt Q09013).
T3 sequence (whole entry): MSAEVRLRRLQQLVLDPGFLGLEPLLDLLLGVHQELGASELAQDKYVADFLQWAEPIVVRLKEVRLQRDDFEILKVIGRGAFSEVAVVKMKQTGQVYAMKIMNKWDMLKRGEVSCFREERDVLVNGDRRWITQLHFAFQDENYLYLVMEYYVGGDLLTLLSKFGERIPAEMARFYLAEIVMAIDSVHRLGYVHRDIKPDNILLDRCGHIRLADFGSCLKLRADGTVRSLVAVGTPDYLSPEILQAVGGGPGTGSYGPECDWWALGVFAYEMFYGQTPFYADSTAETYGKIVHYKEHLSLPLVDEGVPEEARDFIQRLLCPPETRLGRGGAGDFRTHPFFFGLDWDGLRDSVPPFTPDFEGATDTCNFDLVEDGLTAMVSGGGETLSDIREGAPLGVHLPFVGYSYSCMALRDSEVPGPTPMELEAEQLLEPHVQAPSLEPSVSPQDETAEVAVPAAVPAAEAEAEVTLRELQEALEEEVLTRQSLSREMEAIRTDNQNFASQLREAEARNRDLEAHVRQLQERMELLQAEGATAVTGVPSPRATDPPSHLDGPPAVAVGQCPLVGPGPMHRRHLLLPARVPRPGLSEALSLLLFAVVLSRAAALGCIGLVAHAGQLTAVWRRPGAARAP
The settings on record: at 1 µM.

The target in assay [9] is T3, Myotonin-protein kinase (Homo sapiens). The settings on record: at 10 µM.
The target of assay [10] is T4, Serine/threonine-protein kinase 17A (Homo sapiens) (UniProt Q9UEE5).
T4 sequence (whole entry): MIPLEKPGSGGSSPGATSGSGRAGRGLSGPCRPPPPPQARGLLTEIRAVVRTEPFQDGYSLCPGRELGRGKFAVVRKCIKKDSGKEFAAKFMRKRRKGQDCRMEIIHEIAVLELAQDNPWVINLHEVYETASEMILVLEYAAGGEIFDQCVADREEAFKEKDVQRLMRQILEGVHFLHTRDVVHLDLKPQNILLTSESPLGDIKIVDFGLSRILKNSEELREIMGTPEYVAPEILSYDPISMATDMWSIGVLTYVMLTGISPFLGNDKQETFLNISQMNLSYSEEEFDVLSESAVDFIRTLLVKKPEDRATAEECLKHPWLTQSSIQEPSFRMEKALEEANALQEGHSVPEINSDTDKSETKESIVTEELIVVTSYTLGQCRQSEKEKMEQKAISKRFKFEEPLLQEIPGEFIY
The settings on record: at 1 µM.

In assay [11] the target is T4, Serine/threonine-protein kinase 17A (Homo sapiens). The settings on record: at 10 µM.
Assay [12] concerns the target T5, Dual specificity tyrosine-phosphorylation-regulated kinase 2 (Homo sapiens) (UniProt Q92630).
T5 sequence (whole entry): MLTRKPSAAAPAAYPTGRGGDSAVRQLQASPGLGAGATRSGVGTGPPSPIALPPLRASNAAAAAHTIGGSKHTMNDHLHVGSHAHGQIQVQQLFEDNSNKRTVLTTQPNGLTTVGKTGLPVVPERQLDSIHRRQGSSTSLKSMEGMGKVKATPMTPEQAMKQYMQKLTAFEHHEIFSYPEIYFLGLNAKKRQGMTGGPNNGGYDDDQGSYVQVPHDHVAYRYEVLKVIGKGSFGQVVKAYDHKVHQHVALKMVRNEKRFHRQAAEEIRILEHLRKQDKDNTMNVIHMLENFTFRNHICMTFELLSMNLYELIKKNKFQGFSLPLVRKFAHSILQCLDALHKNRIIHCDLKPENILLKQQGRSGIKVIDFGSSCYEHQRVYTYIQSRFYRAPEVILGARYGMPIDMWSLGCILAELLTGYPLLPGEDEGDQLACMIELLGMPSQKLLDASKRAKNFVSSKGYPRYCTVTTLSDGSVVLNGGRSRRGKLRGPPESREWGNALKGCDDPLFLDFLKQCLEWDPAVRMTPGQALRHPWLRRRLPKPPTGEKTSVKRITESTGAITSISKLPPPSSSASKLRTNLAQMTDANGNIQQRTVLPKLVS
The settings on record: at 1 µM.

Assay [13] deals with T5, Dual specificity tyrosine-phosphorylation-regulated kinase 2 (Homo sapiens). To be noted: at 10 µM.
Assay [14] deals with T6, Ephrin type-A receptor 1 (Homo sapiens) (UniProt P21709).
T6 sequence (whole entry): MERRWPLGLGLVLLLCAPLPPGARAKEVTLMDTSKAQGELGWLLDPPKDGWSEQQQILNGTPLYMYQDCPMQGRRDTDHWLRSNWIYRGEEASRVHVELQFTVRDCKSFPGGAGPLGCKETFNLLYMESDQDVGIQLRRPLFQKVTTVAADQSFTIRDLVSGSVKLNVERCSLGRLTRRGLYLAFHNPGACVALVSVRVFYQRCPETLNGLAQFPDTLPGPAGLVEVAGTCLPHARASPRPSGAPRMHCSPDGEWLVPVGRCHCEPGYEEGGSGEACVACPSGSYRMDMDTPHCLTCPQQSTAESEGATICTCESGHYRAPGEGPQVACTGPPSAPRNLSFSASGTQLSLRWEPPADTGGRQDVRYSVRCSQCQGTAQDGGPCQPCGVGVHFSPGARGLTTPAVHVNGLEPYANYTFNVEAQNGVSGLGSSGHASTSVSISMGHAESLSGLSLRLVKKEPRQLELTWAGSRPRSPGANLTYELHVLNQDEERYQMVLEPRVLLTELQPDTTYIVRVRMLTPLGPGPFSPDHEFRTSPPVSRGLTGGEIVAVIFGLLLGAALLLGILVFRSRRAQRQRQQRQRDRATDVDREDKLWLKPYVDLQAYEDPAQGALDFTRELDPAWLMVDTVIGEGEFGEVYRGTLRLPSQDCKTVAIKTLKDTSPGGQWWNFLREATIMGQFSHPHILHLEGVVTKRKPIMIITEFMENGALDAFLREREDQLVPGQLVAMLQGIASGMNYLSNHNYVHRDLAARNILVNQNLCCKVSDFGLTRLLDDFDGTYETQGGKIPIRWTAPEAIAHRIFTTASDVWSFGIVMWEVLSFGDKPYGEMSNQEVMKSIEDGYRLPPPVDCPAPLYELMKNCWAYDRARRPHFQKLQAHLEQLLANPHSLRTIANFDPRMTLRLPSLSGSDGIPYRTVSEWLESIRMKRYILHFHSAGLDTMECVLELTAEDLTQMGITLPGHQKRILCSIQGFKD
The settings on record: at 1 µM.

For assay [15], the target named is T6, Ephrin type-A receptor 1 (Homo sapiens). To be noted: at 10 µM.
Assay [16] addresses Ephrin type-A receptor 2 (Homo sapiens) (UniProt P29317). The settings on record: at 1 µM.
The target is the same in assay [17]. The settings on record: at 10 µM.
Assay [18] concerns the target T7, Ephrin type-A receptor 3 (Homo sapiens) (UniProt P29320).
T7 sequence (whole entry): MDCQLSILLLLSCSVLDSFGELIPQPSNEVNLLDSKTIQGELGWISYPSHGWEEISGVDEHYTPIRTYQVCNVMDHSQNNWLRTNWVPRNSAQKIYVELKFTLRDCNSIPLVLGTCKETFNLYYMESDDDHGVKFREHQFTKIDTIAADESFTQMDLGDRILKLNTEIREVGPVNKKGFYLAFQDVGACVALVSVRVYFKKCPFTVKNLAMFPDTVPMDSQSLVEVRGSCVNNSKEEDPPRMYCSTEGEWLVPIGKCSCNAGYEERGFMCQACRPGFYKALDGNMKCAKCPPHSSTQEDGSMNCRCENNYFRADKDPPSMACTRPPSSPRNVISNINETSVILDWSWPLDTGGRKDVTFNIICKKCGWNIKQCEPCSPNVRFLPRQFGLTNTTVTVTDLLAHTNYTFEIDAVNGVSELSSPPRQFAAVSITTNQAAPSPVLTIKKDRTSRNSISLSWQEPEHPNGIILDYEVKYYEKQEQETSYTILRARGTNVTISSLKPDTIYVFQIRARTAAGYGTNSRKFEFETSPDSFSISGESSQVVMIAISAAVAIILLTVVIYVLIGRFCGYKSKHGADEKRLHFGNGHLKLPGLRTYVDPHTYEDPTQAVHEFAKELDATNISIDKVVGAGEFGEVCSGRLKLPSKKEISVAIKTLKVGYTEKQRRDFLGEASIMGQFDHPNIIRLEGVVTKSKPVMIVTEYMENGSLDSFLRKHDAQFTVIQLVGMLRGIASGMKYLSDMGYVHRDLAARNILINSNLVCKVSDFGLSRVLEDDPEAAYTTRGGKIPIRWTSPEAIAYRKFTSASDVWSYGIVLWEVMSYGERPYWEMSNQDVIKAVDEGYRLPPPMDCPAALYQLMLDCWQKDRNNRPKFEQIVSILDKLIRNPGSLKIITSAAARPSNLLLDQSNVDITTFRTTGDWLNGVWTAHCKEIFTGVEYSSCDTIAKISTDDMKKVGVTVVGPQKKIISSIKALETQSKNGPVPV
The settings on record: at 1 µM.

We go through two molecules from ChEMBL document CHEMBL2218924, “A broad activity screen in support of a chemogenomic map for kinase signalling research and drug discovery” (Biochem J, 2013).

The structures appear in SMILES notation.

Sequence of Ephrin type-A receptor 2 (Homo sapiens) (P29317 whole entry): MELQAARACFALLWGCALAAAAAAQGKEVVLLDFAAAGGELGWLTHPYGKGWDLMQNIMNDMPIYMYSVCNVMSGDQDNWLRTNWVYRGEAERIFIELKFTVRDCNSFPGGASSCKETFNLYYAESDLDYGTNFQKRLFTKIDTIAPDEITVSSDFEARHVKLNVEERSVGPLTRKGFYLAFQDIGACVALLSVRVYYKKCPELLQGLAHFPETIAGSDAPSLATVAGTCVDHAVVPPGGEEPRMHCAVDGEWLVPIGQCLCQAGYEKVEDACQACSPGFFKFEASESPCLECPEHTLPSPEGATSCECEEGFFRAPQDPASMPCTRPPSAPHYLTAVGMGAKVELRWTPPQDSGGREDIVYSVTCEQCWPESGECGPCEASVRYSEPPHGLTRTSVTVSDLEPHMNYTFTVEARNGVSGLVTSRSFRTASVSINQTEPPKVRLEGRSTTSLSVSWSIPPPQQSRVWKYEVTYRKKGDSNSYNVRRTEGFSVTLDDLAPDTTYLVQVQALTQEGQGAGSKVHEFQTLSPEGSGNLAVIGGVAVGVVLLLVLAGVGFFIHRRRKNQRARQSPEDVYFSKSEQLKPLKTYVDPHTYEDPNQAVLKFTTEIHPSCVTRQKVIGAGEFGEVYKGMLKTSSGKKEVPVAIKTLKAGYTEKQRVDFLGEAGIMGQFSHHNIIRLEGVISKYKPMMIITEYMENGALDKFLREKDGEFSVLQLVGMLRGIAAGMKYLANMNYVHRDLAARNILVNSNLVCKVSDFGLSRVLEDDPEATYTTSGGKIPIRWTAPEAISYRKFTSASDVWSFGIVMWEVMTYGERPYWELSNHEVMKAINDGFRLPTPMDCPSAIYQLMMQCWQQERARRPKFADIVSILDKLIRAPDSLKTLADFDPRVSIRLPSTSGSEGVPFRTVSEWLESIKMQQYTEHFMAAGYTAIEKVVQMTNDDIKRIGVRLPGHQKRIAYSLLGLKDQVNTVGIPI
Sequence of Death-associated protein kinase 2 (Homo sapiens) (Q9UIK4 whole entry, looked up): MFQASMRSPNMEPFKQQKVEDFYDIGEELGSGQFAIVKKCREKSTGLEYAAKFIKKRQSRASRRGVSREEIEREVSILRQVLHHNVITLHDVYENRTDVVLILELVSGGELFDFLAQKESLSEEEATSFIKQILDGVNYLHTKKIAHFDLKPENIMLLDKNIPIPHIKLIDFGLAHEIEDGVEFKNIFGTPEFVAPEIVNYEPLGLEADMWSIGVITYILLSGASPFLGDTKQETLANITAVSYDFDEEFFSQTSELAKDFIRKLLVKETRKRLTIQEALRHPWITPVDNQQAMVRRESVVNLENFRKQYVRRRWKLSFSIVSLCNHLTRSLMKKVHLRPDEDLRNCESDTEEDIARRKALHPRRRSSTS
Sequence of Death-associated protein kinase 1 (Homo sapiens) (P53355 whole entry, looked up): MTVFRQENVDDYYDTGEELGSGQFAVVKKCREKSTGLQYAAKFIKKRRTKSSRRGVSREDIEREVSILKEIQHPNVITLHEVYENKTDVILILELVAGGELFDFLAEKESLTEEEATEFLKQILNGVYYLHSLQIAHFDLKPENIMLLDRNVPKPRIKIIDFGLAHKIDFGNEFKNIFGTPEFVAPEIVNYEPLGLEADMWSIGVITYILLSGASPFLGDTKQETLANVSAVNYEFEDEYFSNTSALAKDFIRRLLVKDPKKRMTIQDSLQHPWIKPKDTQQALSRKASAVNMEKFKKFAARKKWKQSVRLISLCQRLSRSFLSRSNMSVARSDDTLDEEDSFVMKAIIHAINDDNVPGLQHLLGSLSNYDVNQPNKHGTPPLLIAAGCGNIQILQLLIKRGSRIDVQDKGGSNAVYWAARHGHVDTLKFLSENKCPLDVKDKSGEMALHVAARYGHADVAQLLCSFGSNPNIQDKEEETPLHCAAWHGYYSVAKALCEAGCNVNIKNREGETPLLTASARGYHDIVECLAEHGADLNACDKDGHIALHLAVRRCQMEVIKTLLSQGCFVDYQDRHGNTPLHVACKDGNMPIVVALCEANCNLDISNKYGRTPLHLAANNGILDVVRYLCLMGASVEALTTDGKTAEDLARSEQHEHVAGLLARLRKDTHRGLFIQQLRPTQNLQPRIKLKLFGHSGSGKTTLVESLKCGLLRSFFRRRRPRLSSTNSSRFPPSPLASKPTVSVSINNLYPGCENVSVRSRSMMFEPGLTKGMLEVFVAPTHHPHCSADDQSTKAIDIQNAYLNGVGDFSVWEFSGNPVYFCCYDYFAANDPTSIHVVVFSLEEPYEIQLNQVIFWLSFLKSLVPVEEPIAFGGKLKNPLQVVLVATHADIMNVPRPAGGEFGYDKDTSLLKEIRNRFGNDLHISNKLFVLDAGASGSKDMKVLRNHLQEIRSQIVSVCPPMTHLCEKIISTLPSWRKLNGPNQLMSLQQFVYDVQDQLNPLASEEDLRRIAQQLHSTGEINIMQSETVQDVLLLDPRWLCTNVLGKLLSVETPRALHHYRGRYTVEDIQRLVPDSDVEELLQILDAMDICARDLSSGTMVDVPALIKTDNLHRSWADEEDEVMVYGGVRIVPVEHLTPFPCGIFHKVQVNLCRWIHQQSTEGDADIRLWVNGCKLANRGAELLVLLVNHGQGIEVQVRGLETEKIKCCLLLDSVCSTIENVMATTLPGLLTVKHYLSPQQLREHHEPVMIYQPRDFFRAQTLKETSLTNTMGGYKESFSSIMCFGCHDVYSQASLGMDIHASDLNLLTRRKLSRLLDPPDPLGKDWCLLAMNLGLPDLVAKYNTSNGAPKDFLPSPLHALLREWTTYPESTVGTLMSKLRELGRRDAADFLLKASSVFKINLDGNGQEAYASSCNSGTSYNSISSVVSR

For `Cn1cc(/C=C2\C(=O)Nc3ccc(S(N)(=O)=O)cc32)c2ccccc21`, the residual activity in assay [1] worked out at 85%; in assay [2], 92%; in [3] it was 94%; in assay [4], 97%; in assay [5], 77%; in [6] it was 94%. The residual activity was determined as 99% in [7]; 80% in [8]; 120% in [9]; 22% in assay [10]; 3% in assay [11]; 102% in [12]. In addition, the residual activity turned out to be 99% in assay [13]; 89% in assay [14]; 107% in assay [15]; 100% in [16]; 72% in assay [17]; 50% in [18].
As to `CN(C)c1ccc(/C=C2\C(=O)Nc3ccccc32)cc1`, the residual activity was determined as 80% in [1]; 102% in assay [2]; 88% in [3]; 88% in assay [4]; 101% in [5]; 104% in [6]. Further, the residual activity stood at 99% in [7]; 111% in [8]; 130% in assay [9]; 25% in assay [10]; 6% in assay [11]; 98% in assay [12]. Further, the residual activity stood at 98% in assay [13]; 100% in assay [14]; 102% in assay [15]; 123% in [16]; 107% in assay [17]; 99% in assay [18].

As a reminder, the residual activity is the signal under treatment as a percentage of the control signal.
